# PubChem BioAssay (NCI)
# The panel holds about 79,000 compounds, 15% with a hit somewhere; the sample as a whole holds those more often. A number with no mark means an inactive call. The source made the active and inactive calls. No stated cut-off is given here; in the data, active means growth inhibition above about 70%; inactive means the rest.
# Assays:
# [1] = NCI Yeast Anticancer Drug Screen. Data for the rad52 strain (AID 147);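 further: 0% = growth of vehicle-treated control cultures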; details: S. cerevisiae rad52 mutant growth inhibition, stronger effect = higher value
# Procedure, shortened: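 Inhibition of yeast growth, referenced to vehicle controls, was the measured output for a strain with defective DNA damage repair.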
# [2] = NCI Yeast Anticancer Drug Screen. Data for the rad50EPP+ strain (AID 151);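 further: 0% = growth of vehicle-treated control cultures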; details: S. cerevisiae rad50 mutant strain, stronger effect = higher value
# Procedure, shortened: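 Genetically defined yeast (rad50EPP+, DNA damage repair alteration) is grown with compound, and inhibition of growth is expressed relative to vehicle-treated controls.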
# [3] = NCI Yeast Anticancer Drug Screen. Data for the mgt1 strain (AID 153); details: S. cerevisiae mgt1 mutant growth inhibition, stronger effect = higher value
# Procedure, shortened: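 In the mgt1 strain, test compounds were added and growth inhibition was determined relative to vehicle-treated controls.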
# [4] = NCI Yeast Anticancer Drug Screen. Data for the rad50 strain (AID 155);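 further: 0% = growth of vehicle-only cultures of the same strain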; details: S. cerevisiae rad50 strain growth inhibition, stronger effect = higher value
# Procedure, shortened: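 Readout: growth inhibition relative to vehicle-treated cultures. Compound exposure was carried out in a genetically defined yeast strain deficient in DNA damage repair.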
# [5] = NCI Yeast Anticancer Drug Screen. Data for the mec2-1 strain (AID 157); details: S. cerevisiae mec2-1 strain, stronger effect = higher value
# Procedure, shortened: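 Each compound was tested on mec2-1 yeast, a strain altered in DNA damage repair or cell cycle control. Growth inhibition is reported relative to vehicle.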
# [6] = NCI Yeast Anticancer Drug Screen. Data for the rad14 strain (AID 159);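 further: 0% = growth of vehicle-treated control cultures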; details: S. cerevisiae rad14 strain growth inhibition, stronger effect = higher value
# Procedure, shortened: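 Growth inhibition vs vehicle controls; genetically altered yeast strain (DNA damage repair defect) treated with test compounds.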
# [7] = NCI Yeast Anticancer Drug Screen. Data for the sgs1 mgt1 strain (AID 161);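 further: 0% = growth of cultures given vehicle only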; details: S. cerevisiae sgs1 mgt1 strain, stronger effect = higher value
# Procedure, shortened: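 Genetically altered yeast, compound exposure, growth inhibition relative to vehicle.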
# [8] = NCI Yeast Anticancer Drug Screen. Data for the CLN2oe strain (AID 163);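 further: 0% = growth of vehicle-only control cultures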; details: S. cerevisiae CLN2oe strain, stronger effect = higher value
# Procedure, shortened: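 First, the altered yeast strain was treated with each compound; second, its growth was measured; finally, inhibition was derived by comparison with vehicle controls.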
# [9] = NCI Yeast Anticancer Drug Screen. Data for the cln2 rad14 strain (AID 165);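 further: 0% = growth equal to vehicle treated cultures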; details: S. cerevisiae cln2 rad14 strain, stronger effect = higher value
# Procedure, shortened: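 Test compounds were added to cln2 rad14 yeast cultures; inhibition of growth was then determined by comparison with vehicle treatment.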
# [10] = NCI Yeast Anticancer Drug Screen. Data for the bub3 strain (AID 167); details: S. cerevisiae bub3 mutant strain, stronger effect = higher value
# Procedure, shortened: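 Readout: yeast growth inhibition, expressed relative to vehicle-only wells. The test organism is a mutant strain from a panel with lesions in DNA repair or checkpoint genes.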
# [11] = NCI Yeast Anticancer Drug Screen. Data for the wt2 strain (AID 169);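 further: 0% = growth of vehicle-treated yeast cultures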; details: S. cerevisiae wt2 strain growth inhibition, stronger effect = higher value
# Procedure, shortened: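 The panel's yeast strains carry defined changes in DNA repair or cell cycle genes. Each strain is grown with compound, and growth loss is scored relative to vehicle.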
# [12] = NCI Yeast Anticancer Drug Screen. Data for the mlh1 strain (AID 171);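 further: 0% = growth of vehicle-treated control cultures of the same strain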; details: S. cerevisiae mlh1 strain growth inhibition, stronger effect = higher value
# Procedure, shortened: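 Inhibition values reflect reduced yeast growth in the presence of compound, referenced to vehicle controls, using a strain chosen for its alteration in DNA repair or cell cycle control.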
# [13] = NCI Yeast Anticancer Drug Screen. Data for the sgs1 strain (AID 173);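 further: 0% = growth of vehicle-only control cultures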; details: S. cerevisiae sgs1 mutant, stronger effect = higher value
# Procedure, shortened: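 Vehicle-treated cultures served as reference for growth inhibition of a yeast strain altered in DNA damage repair or cell cycle control after compound exposure.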
# [14] = NCI Yeast Anticancer Drug Screen. Data for the mlh1 rad18 strain (AID 175); details: S. cerevisiae mlh1 rad18 strain growth inhibition, stronger effect = higher value
# Procedure, shortened: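 Inhibition values reflect reduced growth of mutant yeast versus vehicle-treated controls following compound exposure; the mutations affect DNA damage repair.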
# [15] = NCI Yeast Anticancer Drug Screen. Data for the rad18 strain (AID 177); details: S. cerevisiae rad18 mutant growth inhibition, stronger effect = higher value
# Procedure, shortened: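 Steps: expose repair-mutant yeast to compound; measure growth; express as inhibition relative to vehicle control.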
# [16] = at 5.0 µM (retest, dose inferred, filed as 0.5)
# [17] = at 50.0 µM (retest, dose inferred, filed as 5.0)
smiles,measurement,setting,value
Oc1ccc2ccccc2c1CCc1c(O)ccc2ccccc12,growth inhibition,[1]; at 1.2 µM,3%
same,growth inhibition,[1]; at 3.7 µM,14%
same,growth inhibition,[1]; at 11.0 µM,54%
same,growth inhibition,[1]; at 33.0 µM,94% (active)
same,growth inhibition,[1]; at 100.0 µM,85% (active)
same,growth inhibition,[2]; at 1.2 µM,28%
same,growth inhibition,[2]; at 3.7 µM,70% (active)
same,growth inhibition,[2]; at 11.0 µM,85% (active)
same,growth inhibition,[2]; at 33.0 µM,86% (active)
same,growth inhibition,[2]; at 100.0 µM,83% (active)
same,growth inhibition,[3]; at 1.2 µM,2%
same,growth inhibition,[3]; at 3.7 µM,6%
same,growth inhibition,[3]; at 11.0 µM,60%
same,growth inhibition,[3]; at 33.0 µM,95% (active)
same,growth inhibition,[3]; at 100.0 µM,87% (active)
same,growth inhibition,[4]; at 1.2 µM,5%
same,growth inhibition,[4]; at 3.7 µM,13%
same,growth inhibition,[4]; [16],15%
same,growth inhibition,[4]; at 11.0 µM,68%
same,growth inhibition,[4]; at 33.0 µM,93% (active)
same,growth inhibition,[4]; [17],94% (active)
same,growth inhibition,[4]; at 50.0 µM,95.1% (active)
same,growth inhibition,[4]; at 100.0 µM,86% (active)
same,growth inhibition,[5]; at 1.2 µM,7%
same,growth inhibition,[5]; at 3.7 µM,15%
same,growth inhibition,[5]; [16],-6%
same,growth inhibition,[5]; at 11.0 µM,95% (active)
same,growth inhibition,[5]; at 33.0 µM,96% (active)
same,growth inhibition,[5]; [17],95% (active)
same,growth inhibition,[5]; at 50.0 µM,96.5% (active)
same,growth inhibition,[5]; at 100.0 µM,90% (active)
same,growth inhibition,[6]; at 1.2 µM,3%
same,growth inhibition,[6]; at 3.7 µM,8%
same,growth inhibition,[6]; at 11.0 µM,28%
same,growth inhibition,[6]; at 33.0 µM,89% (active)
same,growth inhibition,[6]; at 100.0 µM,85% (active)
same,growth inhibition,[7]; [16],41%
same,growth inhibition,[7]; [17],94% (active)
same,growth inhibition,[7]; at 50.0 µM,95% (active)
same,growth inhibition,[8]; at 1.2 µM,7%
same,growth inhibition,[8]; at 3.7 µM,4%
same,growth inhibition,[8]; at 11.0 µM,97% (active)
same,growth inhibition,[8]; at 33.0 µM,92% (active)
same,growth inhibition,[8]; at 100.0 µM,82% (active)
same,growth inhibition,[9]; [16],6%
same,growth inhibition,[9]; [17],92% (active)
same,growth inhibition,[9]; at 50.0 µM,88.2% (active)
same,growth inhibition,[10]; at 1.2 µM,-1%
same,growth inhibition,[10]; at 3.7 µM,2%
same,growth inhibition,[10]; [16],45%
same,growth inhibition,[10]; at 11.0 µM,98% (active)
same,growth inhibition,[10]; at 33.0 µM,93% (active)
same,growth inhibition,[10]; [17],94% (active)
same,growth inhibition,[10]; at 50.0 µM,94.9% (active)
same,growth inhibition,[10]; at 100.0 µM,86% (active)
same,growth inhibition,[11]; at 1.2 µM,7%
same,growth inhibition,[11]; at 3.7 µM,16%
same,growth inhibition,[11]; at 11.0 µM,38%
same,growth inhibition,[11]; at 33.0 µM,66%
same,growth inhibition,[11]; at 100.0 µM,87% (active)
same,growth inhibition,[12]; at 1.2 µM,5%
same,growth inhibition,[12]; at 3.7 µM,8%
same,growth inhibition,[12]; at 11.0 µM,79% (active)
same,growth inhibition,[12]; at 33.0 µM,94% (active)
same,growth inhibition,[12]; at 100.0 µM,90% (active)
same,growth inhibition,[13]; at 1.2 µM,7%
same,growth inhibition,[13]; at 3.7 µM,19%
same,growth inhibition,[13]; at 11.0 µM,51%
same,growth inhibition,[13]; at 33.0 µM,92% (active)
same,growth inhibition,[13]; at 100.0 µM,88% (active)
same,growth inhibition,[14]; [16],55%
same,growth inhibition,[14]; [17],92% (active)
same,growth inhibition,[14]; at 50.0 µM,95.2% (active)
same,growth inhibition,[15]; at 1.2 µM,5%
same,growth inhibition,[15]; at 3.7 µM,15%
same,growth inhibition,[15]; at 11.0 µM,46%
same,growth inhibition,[15]; at 33.0 µM,91% (active)
same,growth inhibition,[15]; at 100.0 µM,85% (active)
